# The panel holds about 83,000 compounds, 20% with a hit somewhere; the sample as a whole holds those more often.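 Cells were grown in 96-well plates and exposed to the test compound at a single concentration for 48 hours; results are reported as percent growth, with values below 10 considered active.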 Values without a mark were called inactive. The source made the active and inactive calls.
# Legend:
# Assay in all cases: NCI-60 one-dose screen, 48 h (100 = growth as untreated, 0 = no growth, -100 = all killed)
# Conditions in all cases: 10 µM unless noted
# NCI-H23 lung = tested on: NCI-H23 lung
# NCI-H226 lung = tested on: NCI-H226 lung
# NCI-H322M lung = tested on: NCI-H322M lung
# HOP-62 NSCLC = tested on: HOP-62 NSCLC
# NCI-H460 lung = tested on: NCI-H460 lung
# HOP-92 NSCLC = tested on: HOP-92 NSCLC
# NCI-H522 lung = tested on: NCI-H522 lung
# A549/ATCC NSCLC = tested on: A549/ATCC NSCLC
# 786-0 renal = tested on: 786-0 renal
# COLO 205 colon = tested on: COLO 205 colon
SMILES,growth (NCI-H23 lung),growth (NCI-H226 lung),growth (NCI-H322M lung),growth (HOP-62 NSCLC),growth (NCI-H460 lung),growth (HOP-92 NSCLC),growth (NCI-H522 lung),growth (A549/ATCC NSCLC),growth (786-0 renal),growth (COLO 205 colon)
COc1ccc2c(c1)CCCC21C(=O)Nc2c(Cl)cccc21 (stereo not given),86%,85.9%,88.1%,55.7%,94.4%,72.3%,27.7%,68.7%,78.9%,80.6%
Cc1cc(Cl)c2ccc(N(C)C)cc2n1,100%,97.6%,110%,95.5%,106%,102%,-10.1% (active),94.9%,99%,102%
CC(C)(C)c1ccc(Cn2c(-c3nonc3N)nc3ccccc32)cc1,70.7%,83.4%,83%,82.1%,86%,64.3%,49.3%,68.4%,80.4%,67.2%
CCN(CC)CCCC(C)Nc1cnc(C(=O)Nc2cccc3ccc(OC)nc23)cn1 (stereo not given),96.1%,61.4%,75.5%,94.2%,1.05% (active),49.5%,5.07% (active),81.2%,73.4%,71.4%
COc1ccc2[nH]cc(C(c3ccc(Cl)cc3)N3CCCC3)c2c1 (stereo not given),93.2%,98.2%,94.3%,97.6%,101%,79.2%,82.1%,98.8%,102%,114%
CCOP(=O)(O)OP(=O)(O)OCC,104%,103%,98.1%,103%,103%,98.6%,82.5%,106%,99.4%,103%
CN(C)CCOc1nc2c3cccnc3cc(-c3cccc(Cl)c3)c2c2ncccc12,31.2%,40.5%,44.9%,44.4%,-49.8% (active),42.7%,34.1%,22%,21.8%,-65.4% (active)
COc1ccc(Nc2ncccc2C(=O)NCc2cn(Cc3cc(OC)cc(OC)c3)nn2)cc1,103%,98.3%,105%,81.9%,98.3%,93.2%,79.4%,89.5%,95.3%,114%
COc1ccc2[nH]c(C(=O)OCc3ccc4cccc(O)c4n3)cc2c1,-3.84% (active),-68.1% (active),62.7%,35%,7.31% (active),-78.2% (active),-66.9% (active),21.2%,-76.1% (active),-69.1% (active)
CC(=O)[C@H]1CC[C@H]2[C@@H]3CC[C@H]4CC=CC[C@]4(C)[C@H]3CC[C@]12C,96.8%,92.9%,95.2%,109%,104%,101%,40%,84%,91.7%,106%
COc1c(B(O)O)cccc1-c1nc2c(F)cc3n[nH]c(C)c3c2c2c1CCCC2,17.5%,-0.685% (active),27.6%,22%,11.7%,24.7%,9.41% (active),9.82% (active),19.8%,15.6%
Cc1ccc(NC(=O)c2nc(S(C)(=O)=O)oc2-c2ccc(F)cc2)cc1Nc1ccc2ncn(C)c(=O)c2c1,60.4%,85.2%,108%,100%,83.6%,108%,-7.9% (active),102%,78.8%,-8.69% (active)
CC(=O)c1c(C)nc(-c2cc(C)cc(Cl)c2)nc1-c1cccc(Oc2ccccc2)c1,86%,84%,91%,76.2%,36.1%,38%,59%,69.1%,70.3%,70.2%
Cc1nc2ccc(Nc3nc(N4CCOCC4)nc(N4CCN(C)CC4)n3)cc2n1Cc1ccccc1,92%,95.8%,76.1%,86.6%,97.8%,64.5%,93.2%,85.1%,72.8%,73.2%
COc1ccc2nc(NC(=O)/C(=C/c3cc(OC)c(OC)c(OC)c3)c3ccc(OC)c(OC)c3)sc2c1,93.2%,80.2%,82.5%,87.8%,111%,74.3%,78.1%,85.6%,100%,104%
[Ag].[Ag].[NH-]S(=O)(=O)c1ccc(N=Nc2cc(N=Nc3ccc(S([NH-])(=O)=O)cc3)c3c(NC(=O)C(Cl)Cl)cccc3c2OC(=O)C(Cl)Cl)cc1.[c-]1nccs1.[c-]1nccs1,93.8%,90.8%,97.2%,78.9%,56.7%,60.7%,-86.4% (active),83.5%,106%,6.93% (active)
Cc1ccc2nc(CN(CCN(Cc3nc4ccc(C)cc4[nH]3)Cc3nc4ccc(C)cc4[nH]3)Cc3nc4ccc(C)cc4[nH]3)[nH]c2c1,-57.3% (active),-97.1% (active),-95.7% (active),-93.3% (active),-94.8% (active),-80.7% (active),-86.4% (active),-89.1% (active),-97.3% (active),-93.4% (active)
O=C1c2ccccc2C(=O)c2c1oc1ccc3ccccc3c21,33.7%,85.5%,83.1%,108%,44.9%,102%,97.5%,60.8%,101%,107%
CCC1CCc2nc3sc(C(=O)Nc4cccc(F)c4)c(N)c3cc2C1 (stereo not given),91.7%,85.2%,87.8%,74.1%,74.5%,61.4%,70.1%,66.3%,83.1%,67.8%
COc1ccc(/C=C2\N=C(c3cccnc3)N(c3ccccc3)NC2=O)cc1,95.8%,86.8%,94.3%,109%,96.4%,22.9%,98.2%,95.7%,100%,113%
N[C@@H](CO)C(=O)O,91%,97.7%,103%,105%,107%,89.8%,107%,102%,95.1%,106%
CC1=C(C(=O)Nc2ccc(F)cc2)C(c2ccccc2)C2=C(CC(C)(C)CC2=O)N1 (stereo not given),72.2%,84.9%,95.9%,96.1%,73%,-3.3% (active),53.4%,76.7%,84.6%,99.2%
Cc1cc(O)ccc1C1=NN(c2ccc(S(N)(=O)=O)cc2)C(=O)CC1,64.3%,94.6%,121%,80.2%,12.1%,89.7%,-36.6% (active),43.9%,60.4%,55.6%
COc1ccc(-c2nc3ccc(Cc4ccc5nc(-c6ccc(OC)cc6)[nH]c5c4)cc3[nH]2)cc1,-17.9% (active),90.6%,97.7%,49.1%,69.1%,77.9%,-13.4% (active),48.5%,89.5%,5.61% (active)
C=C(C)C1CCC2(C(=O)O)CCC3(C)C(CCC4C5(C)CCC(O)C(C)(C)C5CCC43C)C12 (stereo not given),-50.3% (active),33.2%,6.5% (active),-59.1% (active),-22.5% (active),-26.2% (active),1.49% (active),-53.5% (active),-66.5% (active),-45.3% (active)
O=C(Nc1ccccc1)C(CCCCN1C(=O)c2ccccc2C1=O)N1C(=O)c2ccccc2C1=O (stereo not given),107%,95.3%,98%,109%,109%,76.8%,94.6%,97.8%,99.6%,118%

# From PubChem BioAssay (NCI)
